Tests used:
Format in all cases: functional
[1] = system: Plasmodium falciparum; assay: GSK_TCMDC: Inhibition of Plasmodium falciparum 3D7 in whole red blood cells, using parasite LDH activity as an index of growth. Test compounds present at 2uM
[2] = system: Plasmodium falciparum; assay: GSK_TCMDC: Inhibition of Plasmodium falciparum Dd2 in whole red blood cells, using parasite LDH activity as an index of growth. Test compounds present at 2uM
[3] = system: HepG2; assay: GSK_TCMDC: Percent inhibition of human HepG2 cell line. Test compounds present at 10uM.

**Q.** For `O=C(NC1CCN(c2ccnc3cc(Cl)ccc23)C1)c1ccc(C(F)(F)F)cc1.O=C(O)C(F)(F)F` (configuration not stated), which Inhibition [1] is on record?
**A.** 100%

**Q.** What about the Inhibition [2] of the same molecule?
**A.** 57%

**Q.** What about the Inhibition [3] of the same molecule?
**A.** 37%

**Q.** With `CN1CCCC(CN2CCN(Cc3cccc(-c4ccc(-c5nc6ccccc6[nH]5)cc4)c3)CC2)C1.O=C(O)C(F)(F)F` (configuration not stated) as the molecule, how does the Inhibition [1] read?
**A.** 100%

**Q.** And the Inhibition [2]?
**A.** 100%

**Q.** And the Inhibition [3]?
**A.** 73%

**Q.** For `CC(=O)c1ccc2nc[nH]c(=O)c2c1`, which Inhibition [1] is on record?
**A.** 96%

**Q.** What about the Inhibition [2] of the same molecule?
**A.** 99%

**Q.** And the Inhibition [3]?
**A.** 79%

**Q.** Which results are given for `CN(C)CCCOc1cccc(CCNCc2cccc(Oc3ccc(Cl)cc3)c2)c1.O=C(O)C(F)(F)F`?
**A.** Inhibition [1]: 93%; Inhibition [2]: 67%; Inhibition [3]: 72%

**Q.** How did the Inhibition [1] turn out when `COc1ccc2ncc(F)c(CCN3CCC(NCc4cc(OC)c5c(c4)OCCO5)CC3)c2n1.Cl` was run?
**A.** 100%

**Q.** And the Inhibition [2]?
**A.** 53%

**Q.** And the Inhibition [3]?
**A.** 0%

**Q.** How did the Inhibition [1] turn out when `CCc1cn2c3c(cc(C(=O)N[C@@H](Cc4ccccc4)[C@H](O)CNC4CCOCC4)cc13)N(C(C)C)S(=O)(=O)CC2.O=CO` was run?
**A.** 98%

**Q.** What about the Inhibition [2] of the same molecule?
**A.** 99%

**Q.** What about the Inhibition [3] of the same molecule?
**A.** 0%

**Q.** For `O=C(NCc1cccc(Br)c1)c1ccc(CNC2CCN(Cc3ccccc3)CC2)cc1.O=C(O)C(F)(F)F`, which Inhibition [1] is on record?
**A.** 100%

**Q.** What about the Inhibition [2] of the same molecule?
**A.** 49%

**Q.** What about the Inhibition [3] of the same molecule?
**A.** 3%

**Q.** What does the source list for `COC(=O)c1ccc(CC(C)NCC(O)c2ccc(C(O)CNC(C)Cc3ccc(C(=O)OC)cc3)cc2)cc1.O` (configuration not stated)?
**A.** Inhibition [1]: 88%; Inhibition [2]: 13%; Inhibition [3]: 24%

**Q.** `CCOC(=O)c1ccc(N2CCN(c3cc(Cl)ccc3C)CC2)c(NC(=O)Nc2ccc(Cl)c(Cl)c2)c1` was tested. Which Inhibition [1] did it give?
**A.** 99%

**Q.** And the Inhibition [2]?
**A.** 99%

**Q.** What about the Inhibition [3] of the same molecule?
**A.** 10%
